From PubChem BioAssay
Nrf2 activator = activators of Nrf2 (ARE) signaling | AREc32 ARE-luciferase reporter (MCF7-derived line), luminescence, 24 h | Potency, µM (highest dose often 46.1 µM), usual class: activators | actives 0.31% (n = 410,000) | AID 624171; further: nearly all actives have a fitted effect of over 65% in size
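Reporter line AREc32 (ARE-Fluc), seeded overnight in OPTI-MEM with 5% FBS; compound pin-transferred, 24 hr at 37 deg C, 5% CO2; luminescent read-out.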
A549 tox = kills or reduces viability of A549 cells in Nrf2 counter-screen. A549 ARE-Fluc cells, CellTiter-Fluor viability, 18-24 h. actives 0.16% (n = 390,000). AID 504648. Potency, µM (titrated, usually from 46 µM), most hits filed as inhibitors
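Cytotoxicity counterscreen: CellTiter-Fluor fluorescence was measured in A549 ARE_Fluc cells after 18-24 h of compound exposure in a concentration series. The subsequent BugLite luminescent read reports ARE-luciferase activity.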
IL2 activator = IL-2 activation | IL-2 activation reporter assay, cell-based qHTS; stimulated with anti-CD3/CD4/CD28 beads; in transgenic mouse T cells | activation, % (series mostly up to about 46 µM) | actives 0.065% (n = 360,000) | AID 652025; in the data active means activation above about 50%; inconclusive means mostly about 30% to 49%
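Screening format: compound pinned onto unstimulated transgenic mouse T cells, 60 min incubation, then anti-CD3/anti-CD4/anti-CD28 bead stimulation for 18 hours at 37 degrees C, followed by EGFP and DsRed detection.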
Nrf2 inh = Nrf2 pathway inhibition; AID 504444; Potency, µM (highest dose often 46 µM), usual class: inhibitors; A549 ARE-Fluc reporter, luciferase luminescence, 18-24 h; actives 2.1% (n = 360,000); further: nearly all actives have a fitted effect of over 60% in size
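Concentration-response testing used A549 ARE_Fluc cells at 5000 cells/well. Following an 18-24 h compound incubation, viability was read by fluorescence (Ex 405/Em 525) and luciferase output by luminescence.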
Numbers stand for hits; . = inactive; ? = inconclusive; / = no result shown; [ ] = another dose, or the depositor's remark. The list is not random: actives were taken first. Their share in the collection is about 2.3%. Unless noted, the call rests on the fitted dose curve; in most records, active means well fitted curve in the direction sought with a large enough effect; inconclusive means small, poorly fitted or top-dose-only effect, or another doubt; inactive means no such curve, though single readings can be large; an effect the other way counts as inactive or inconclusive.

SMILES	Nrf2 activator	A549 tox	IL2 activator	Nrf2 inh
O=C(CNc1cccc(S(=O)(=O)N2CCCC2)c1)Nc1cccc(Br)c1	.	.	.	20.6µM
O=C(c1ccc2ccccc2c1)N1CCN(c2ccc(C(F)(F)F)cn2)CC1	.	.	.	.
CCc1noc(C)c1C(=O)Nc1nc(-c2cccs2)cs1	?	.	.	?
COc1cc(OC)cc(-c2nnc3n2N=C(c2cc(OC)ccc2OC)CS3)c1	/	.	/	.
O=C(CSc1nc(-c2ccccc2)c(-c2ccccc2)[nH]1)N1CCN(S(=O)(=O)c2ccccc2)CC1	.	.	.	16µM
CCCOC(=O)C(C)n1nnc2sc(-c3ccccc3)cc2c1=O (configuration not stated)	.	.	/	20.6µM
O=C(CCN1C(=O)/C(=C/c2ccccc2)SC1=S)N1CCCCCC1	?	?	.	21µM
Cc1cc(C(=O)C(C)OC(=O)c2ccc(NC(=O)CC#N)cc2)c(C)n1-c1ccccc1 (configuration not stated)	.	.	.	18.4µM
COc1c(Cl)cc(Cl)cc1C(=O)Nc1ccc(NC(=O)c2cccs2)cc1	.	.	.	10µM
Cc1oc2ccc(O)c(CN3CCCC3)c2c1C(=O)Nc1ccc(C(C)C)cc1	.	.	/	.
COc1ccc(-c2nnc(SCC(=O)N(C)Cc3ccccc3)o2)cc1OC	.	.	/	23.1µM
COc1cccc(/C=N/NC(=O)c2cc3cc([N+](=O)[O-])ccc3s2)c1O	.	?	.	15µM
CC1CCN(C(=O)Nc2ccc3nc(-c4ccco4)c(-c4ccco4)nc3c2)CC1	/	.	/	?
O=S(=O)(/C(=C\c1ccc(C(F)(F)F)cc1)c1nc2ccccc2[nH]1)c1ccccc1	.	?	.	16µM
O=C(COc1ccc(S(=O)(=O)NC2CCCCC2)cc1)Nc1ccc(C(F)(F)F)cc1	.	.	/	.
O=C(CN1C(=O)C(c2ccc(F)cc2)=NC12CCCCCC2)Nc1ccc(F)c(Cl)c1	.	?	/	?
COc1ccccc1-n1cnc2c(c1=O)c1nc3ccccc3nc1n2-c1ccc(C)c(C)c1	.	?	.	5.8µM
Cc1ccc2[nH]c3c(N4CCN(Cc5ccccc5)CC4)ncnc3c2c1	.	?	.	9.2µM
CCn1c(=NC(=O)CS(=O)(=O)c2ccc(C)cc2)sc2cccc(OC)c21	.	.	.	23.1µM
CC(C)(C)OC(=O)N1CCC(c2c(C(=O)NCc3ccc4c(c3)OCO4)cnn2-c2ccc(F)cc2F)CC1	.	.	/	?
CCOC(=O)c1csc(NC(=O)c2ccc(OCC)cc2)n1	.	.	.	20.6µM
Cc1ccc(CN2CCC(CNc3ncnc4onc(-c5ccc(F)cc5)c34)CC2)cc1	.	.	/	?
O=C1c2cccc3c(Nc4ccccc4Cl)c([N+](=O)[O-])cc(c23)C(=O)N1CCO	.	/	?	13µM
COc1ccc(C(C(=O)NCc2ccccc2)N(C(=O)Cn2nnc3ccccc32)c2cccc(OC)c2)cc1 (configuration not stated)	.	.	/	.
COC(=O)[C@@H](NC(=O)N1CCN(c2cccc(C(F)(F)F)c2)CC1)C(C)C	.	.	.	?
SMILES	Nrf2 activator	A549 tox	IL2 activator	Nrf2 inh
O=C(NCc1cccnc1)/C(=C/c1ccc(-c2ccc(Cl)cc2)o1)S(=O)(=O)c1ccccc1	?	?	.	20.6µM
O=c1[nH]c(/C=C/c2ccc(OC(F)F)cc2)nc2c1cnn2-c1ccccc1	.	.	.	16µM
Cc1cc2c(s1)c1cnn(Cc3ccc(SC(F)(F)F)cc3)c(=O)c1n2C	/	.	/	.
CCN(CC)c1nn2c(=O)c(C(=O)NCc3ccc(OC)cc3OC)cnc2s1	.	.	/	.
CCS(=O)(=O)N1CCc2cc(C(=O)NCCc3ccc(OC)c(OC)c3)ccc21	.	?	/	18µM
CN1CCN(c2nc3ccccc3nc2C(C#N)C(=O)OC2CCCCC2)CC1 (configuration not stated)	.	.	.	.
Cc1ccc(S(=O)(=O)N2CCN(S(=O)(=O)c3ccc4c(c3)OCCCO4)CC2)cc1	/	.	/	.
CCc1ccc(OCCn2c(C3CC(=O)N(Cc4ccc(F)cc4)C3)nc3ccccc32)cc1 (configuration not stated)	.	.	/	15µM
Cc1ccc2[nH]c(C)c(/C=C/c3cc[n+](C)cc3)c2c1	.	.	159	?
O=C1c2oc3ccccc3c(=O)c2C(c2ccc(O)cc2)N1Cc1ccc2c(c1)OCO2 (configuration not stated)	.	.	/	/
